Test results as given in PubChem BioAssay AID504604 (National Center for Advancing Translational Sciences (NCATS), 2011).
“And” between values parts separate entries of the source, which are not always exact repeats. Equal values may be shown once. The source made the active and inactive calls. The call rests on the fitted dose curve; in most records, active means well fitted inhibition curve with a large enough effect; inconclusive means small, poorly fitted or top-dose-only effect; inactive means flat fitted curve, though single readings scatter.

Test: Quantitative high throughput screen to test activity of anti-malarial compounds in the Dd2 strain of Plasmodium Falciparum
Conditions: P. falciparum Dd2 in RBCs, SYBR Green growth, 72 h
Text: NIH Molecular Libraries Probe Production Network [MLPCN] NIH Chemical Genomics Center [NCGC] MLPCN Grant: R21 NS059500 Assay Provider: David Fidock and Eric Ekland, Columbia University The goal of this screen is to measure the ability of a set of anti-malarial compounds to inhibit the Dd2 strain of P. falciparum. These compounds have been screened in a delayed death phenotype assay and have been identified as inhibitors of the delated death phenotype, by inhibiting the development of the apicoplast in the malarial parasite Plasmodium falciparum (described below) The biochemical processes that make this organelle essential for erythrocytic stage parasites are not well understood. However, antibiotics, such as azithromycin and tetracycline, which target the apicoplast translational machinery, have a potent antimalarial effect. […] We have developed a cell-based assay that measures parasite growth based on the expression of an integrated copy of a firefly luciferase reporter. To detect small molecules that cause this 'delayed death' phenotype, erythrocytes infected with the luciferase-expressing parasites were incubated with compounds for either one or two generations, corresponding to 48 and 96 hours, respectively. Compounds that inhibit parasite growth in the second generation, but not the first, should be enriched in antimalarials that target the apicoplast. Growth inhibition is detected by a decrease in luciferase activity
3 ul culture medium was dispensed into black clear-bottom plates (aurora) with multidrop Combi followed by a pin-transfer of […] compounds and positive control into assay plates. (Controls: 1 mM Artemisinin 1:2 dilution in duplicate Multi-Drop dispense of P. falciparum infected RBCs (0.3% parasitemia, 2.5% hematocrit final concentration) followed by 72 hr incubation (37C, 5% CO2). Multi-drop dispense 2 ul 10 X SYBR Green lysis buffer ([…] Tris-HCl, 10 mM EDTA, 0.16% saponin (w/v), 1.6% Triton-X (v/v), 10 x SYBR Green I supplied as 10,000 x final concentration by Invitrogen) into assay plates. Incubated at Room temperature, overnight in the dark and then read using Envision (Perkin Elmer) with fluorescence intensity at 485 nm excitation and 535 nm emission wavelengths.

Potency, active:
C[C@@H]1CN([C@@H](C)CO)C(=O)c2cc(NC(=O)Nc3ccccc3)ccc2O[C@@H](C)CCCCO[C@H]1CN(C)Cc1ccc(C(F)(F)F)cc1 1590 nM
C[C@@H]1CN([C@@H](C)CO)C(=O)c2cc(NC(=O)Nc3ccccc3)ccc2O[C@@H](C)CCCCO[C@H]1CN(C)S(=O)(=O)c1ccccc1F 2000 nM
C[C@@H]1CN([C@H](C)CO[Si](C)(C)C(C)(C)C)C(=O)c2cc(NC(=O)Nc3ccccc3)ccc2O[C@@H](C)CCCCO[C@H]1CN(C)S(=O)(=O)c1ccc(F)cc1 565 nM
C[C@@H]1CCCCO[C@H](CN(C)C(=O)Nc2ccc(F)cc2)[C@H](C)CN([C@@H](C)CO)C(=O)c2cc(NS(=O)(=O)c3ccccc3)ccc2O1 504 nM
C[C@@H]1CN([C@@H](C)COC(C)(C)C)C(=O)c2cc(NC(=O)Nc3ccccc3)ccc2O[C@@H](C)CCCCO[C@H]1CN(C)S(=O)(=O)c1ccc(F)cc1 3.6 nM
COCOC[C@H](C)N1C[C@@H](C)[C@H](CN(C)S(=O)(=O)c2ccc(F)cc2)OCCCC[C@H](C)Oc2ccc(NC(=O)Nc3ccccc3)cc2C1=O 28.3 nM
COc1ccc(COC[C@H](C)N2C[C@@H](C)[C@H](CN(C)Cc3ccc(OC)cc3)OCCCC[C@H](C)Oc3ccc(NC(=O)Nc4ccccc4)cc3C2=O)cc1 798 nM
C[C@@H]1CN([C@@H](C)CO)C(=O)c2cc(Nc3nc4ccccc4o3)ccc2O[C@@H](C)CCCCO[C@H]1CN(C)S(=O)(=O)c1ccc(F)cc1 2000 nM
C[C@@H]1CN([C@@H](C)COC(=O)c2ccccc2)C(=O)c2cc(NC(=O)Nc3ccccc3)ccc2O[C@@H](C)CCCCO[C@H]1CN(C)S(=O)(=O)c1ccc(F)cc1 179 nM
C[C@@H]1CN([C@@H](C)COC(=O)C(C)(C)C)C(=O)c2cc(NC(=O)Nc3ccccc3)ccc2O[C@@H](C)CCCCO[C@H]1CN(C)S(=O)(=O)c1ccc(F)cc1 50.4 nM
CC(C)NC(=O)Nc1ccc2c(c1)C(=O)N([C@@H](C)CO)C[C@@H](C)[C@H](CN(C)S(=O)(=O)c1ccc(F)cc1)OCCCC[C@H](C)O2 1790 nM
Cc1noc(C)c1NC(=O)Nc1ccc2c(c1)C(=O)N(C(C)C)C[C@@H](C)[C@H](CN(C)S(=O)(=O)c1ccc(F)cc1)OCCCC[C@H](C)O2 179 nM and 2.52 µM
C[C@@H]1CN([C@@H](C)CO[Si](C)(C)C(C)(C)C)C(=O)c2cc(NC(=O)Nc3ccccc3)ccc2O[C@@H](C)CCCCO[C@H]1CN(C)S(=O)(=O)c1ccc(F)cc1 5 nM
C[C@@H]1CN([C@@H](C)CO)C(=O)c2cc(NC(=O)Nc3ccccc3)ccc2O[C@@H](C)CCCCO[C@H]1CN(C)S(=O)(=O)c1cccc(F)c1 50.4 nM
C[C@@H]1CCCCO[C@@H](CN(C)Cc2ccc(F)cc2)[C@H](C)CN([C@@H](C)CO)C(=O)c2cc(NC(=O)Nc3ccccc3)ccc2O1 6340 nM
C[C@@H]1CN(CCO)C(=O)c2cc(NC(=O)Nc3ccccc3)ccc2O[C@@H](C)CCCCO[C@H]1CN(C)S(=O)(=O)c1ccc(F)cc1 2520 nM
C=CCOC(=O)N(C)C[C@H]1OCCCC[C@H](C)Oc2ccc(NC(=O)Nc3ccccc3)cc2C(=O)N([C@@H](C)CO[Si](C)(C)C(C)(C)C)C[C@H]1C 565 nM
C[C@@H]1CN([C@@H](C)CO)C(=O)c2cc(NC(=O)Nc3ccccc3)ccc2O[C@@H](C)CCCCO[C@H]1CN(C)C(=O)OC(C)(C)C 2250 nM
C[C@@H]1CN(C)C(=O)c2cc(NC(=O)Nc3ccccc3)ccc2O[C@@H](C)CCCCO[C@@H]1CN(C)S(=O)(=O)c1ccc(F)cc1 3570 nM
CC(C)N1C[C@@H](C)[C@H](CN(C)S(=O)(=O)c2ccc(F)cc2)OCCCC[C@H](C)Oc2ccc(NC(=O)Nc3ccccc3)cc2C1=O 56.5 nM
Cc1noc(C)c1NC(=O)Nc1ccc2c(c1)C(=O)N([C@@H](C)CO)C[C@@H](C)[C@H](CN(C)S(=O)(=O)c1ccc(F)cc1)OCCCC[C@H](C)O2 634 nM
C[C@@H]1CN([C@@H](C)CO)C(=O)c2cc(NC(=O)Nc3ccccc3)ccc2O[C@@H](C)C/C=C\CO[C@H]1CN(C)S(=O)(=O)c1ccc(F)cc1 1260 nM
COCCOCOC[C@H](C)N1C[C@@H](C)[C@H](CN(C)S(=O)(=O)c2ccc(F)cc2)OCCCC[C@H](C)Oc2ccc(NC(=O)Nc3ccccc3)cc2C1=O 35.7 nM
C[C@@H]1CN([C@@H](C)COC(=O)c2ccccc2)C(=O)c2cc(NC(=O)Nc3ccccc3)ccc2O[C@@H](C)CCCCO[C@H]1CN(C)C(=O)OC(C)(C)C 798 nM
C[C@@H]1CN([C@@H](C)CN=[N+]=[N-])C(=O)c2cc(NC(=O)Nc3ccccc3)ccc2O[C@@H](C)CCCCO[C@H]1CN(C)S(=O)(=O)c1ccc(F)cc1 56.5 nM
C[C@@H]1CN([C@@H](C)CO)C(=O)c2cc(NC(=O)Nc3ccccc3)ccc2O[C@@H](C)CCCCO[C@H]1CN(C)S(=O)(=O)c1cccnc1 4490 nM
C[C@@H]1CN([C@@H](C)CO)C(=O)c2cc(N)ccc2O[C@@H](C)CCCCO[C@H]1CN(C)S(=O)(=O)c1ccc(F)cc1 711 nM
C[C@@H]1CN([C@@H](C)CO)C(=O)c2cc(NC(=O)Nc3ccccc3)ccc2O[C@@H](C)CCCCO[C@H]1CN(C)S(=O)(=O)c1ccc(C(F)(F)F)cc1 1130 nM
C[C@@H]1CN(CCO[Si](C)(C)C(C)(C)C)C(=O)c2cc(NC(=O)Nc3ccccc3)ccc2O[C@@H](C)CCCCO[C@H]1CN(C)S(=O)(=O)c1ccc(F)cc1 225 nM
C[C@@H]1CN([C@@H](C)CO)C(=O)c2cc(NC(=O)Nc3ccccc3)ccc2O[C@@H](C)C/C=C/CO[C@H]1CN(C)S(=O)(=O)c1ccc(F)cc1 565 nM
COc1ccc(COCCN2C[C@@H](C)[C@H](CN(C)S(=O)(=O)c3ccc(F)cc3)OCCCC[C@H](C)Oc3ccc(NC(=O)Nc4ccccc4)cc3C2=O)cc1 252 nM
C=CCOC(=O)N(C)C[C@@H]1OCCCC[C@H](C)Oc2ccc(NC(=O)Nc3ccccc3)cc2C(=O)N([C@@H](C)CO)C[C@H]1C 1260 nM
C=CCOC(=O)N(C)C[C@@H]1OCCCC[C@H](C)Oc2ccc(NC(=O)Nc3ccccc3)cc2C(=O)N([C@H](C)COC(=O)c2ccccc2)C[C@H]1C 896 nM
